From PubChem BioAssay (NCATS)
Several values for one entry are separate records, joined by “and”; a condition that tells them apart may be missing. Identical values can stand only once. Results filed as inconclusive are left out. Activity calls are given as the source filed them. Unless noted, calls follow the shape of the full dose curve.

Tests used:
[1] = biological target: Bile acid receptor (Homo sapiens) (UniProt Q96RI1); assay: qHTS assay for small molecule antagonists of farnesoid X receptor signaling (AID 588526); also: % is scaled to controls: 0 for no effect and ±100 for the full control effect
Sequence of Bile acid receptor (Homo sapiens) (Q96RI1 whole entry, looked up): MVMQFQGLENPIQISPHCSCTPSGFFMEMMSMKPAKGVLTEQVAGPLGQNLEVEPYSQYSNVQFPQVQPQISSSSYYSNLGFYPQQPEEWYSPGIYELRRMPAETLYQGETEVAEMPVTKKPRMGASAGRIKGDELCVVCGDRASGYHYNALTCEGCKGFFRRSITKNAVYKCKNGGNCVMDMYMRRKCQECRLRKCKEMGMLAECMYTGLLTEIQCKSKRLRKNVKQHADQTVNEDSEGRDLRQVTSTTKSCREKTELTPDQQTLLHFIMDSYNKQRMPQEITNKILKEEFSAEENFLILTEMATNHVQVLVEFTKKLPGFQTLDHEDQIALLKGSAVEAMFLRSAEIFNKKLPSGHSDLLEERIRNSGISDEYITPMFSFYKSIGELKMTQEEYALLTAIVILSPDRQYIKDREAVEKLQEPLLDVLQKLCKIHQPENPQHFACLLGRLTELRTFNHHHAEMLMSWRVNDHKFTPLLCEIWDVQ
How it was run: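 Antagonist mode: titrated compounds tested against chenodeoxycholic acid stimulation (normalized to 50 uM CDCA and DMSO) in GeneBLAzer HEK293T cells for 16 h. Beta-lactamase read by CCF4 fluorescence; IC50 from Hill fits.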

[2] = biological target: Glucocorticoid receptor (Homo sapiens) (UniProt P04150); assay: qHTS assay for small molecule agonists of glucocorticoid receptor signaling (AID 588532; active = well fitted curve in the direction sought with a large enough effect in the signal ratio, with a control signal flat; the % refers to the signal ratio;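 also: 100% = dexamethasone at 0.1 µM and 0% = DMSO only wells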); details: HeLa MMTV-bla, beta-lactamase ratio, agonist, 18 h; stronger effect = higher value; percent of dexamethasone control, DMSO zero
Sequence of Glucocorticoid receptor (Homo sapiens) (P04150 whole entry, looked up): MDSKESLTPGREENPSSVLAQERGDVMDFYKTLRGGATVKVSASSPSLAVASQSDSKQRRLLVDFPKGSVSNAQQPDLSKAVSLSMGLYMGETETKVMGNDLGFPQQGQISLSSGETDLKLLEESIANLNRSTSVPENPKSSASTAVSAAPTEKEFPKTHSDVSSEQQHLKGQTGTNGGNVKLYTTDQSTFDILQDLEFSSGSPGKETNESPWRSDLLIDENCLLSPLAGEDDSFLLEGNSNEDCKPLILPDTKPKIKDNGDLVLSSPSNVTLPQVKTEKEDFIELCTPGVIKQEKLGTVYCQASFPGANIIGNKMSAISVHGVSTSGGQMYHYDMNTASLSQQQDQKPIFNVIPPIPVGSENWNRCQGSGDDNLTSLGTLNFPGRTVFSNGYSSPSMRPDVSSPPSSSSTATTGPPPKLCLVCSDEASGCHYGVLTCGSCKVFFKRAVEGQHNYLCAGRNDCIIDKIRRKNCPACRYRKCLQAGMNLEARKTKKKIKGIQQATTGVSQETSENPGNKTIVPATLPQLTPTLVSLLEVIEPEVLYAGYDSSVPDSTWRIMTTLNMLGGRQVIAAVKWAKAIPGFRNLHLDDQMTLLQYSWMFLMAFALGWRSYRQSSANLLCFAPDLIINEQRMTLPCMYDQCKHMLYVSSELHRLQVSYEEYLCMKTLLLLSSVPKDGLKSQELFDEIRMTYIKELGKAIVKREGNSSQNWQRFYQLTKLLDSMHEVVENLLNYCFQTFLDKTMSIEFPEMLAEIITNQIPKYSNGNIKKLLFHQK
How it was run: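 MMTV-bla HeLa beta-lactamase reporter cells in 1% charcoal/dextran FBS medium, compounds up to 92 uM for 18 h at 37 C, CCF4 readout; normalized to 0.1 uM dexamethasone (100%), EC50 and efficacy from Hill fits.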

[3] = biological target: Glucocorticoid receptor (Homo sapiens) (UniProt P04150); assay: qHTS assay for small molecule antagonists of glucocorticoid receptor signaling (AID 588533; active = well fitted inhibition curve with a large enough effect in the signal ratio, with a control signal flat, not every such curve was filed as active; the % refers to the signal ratio; also: % is scaled to controls: 0 for no effect and ±100 for the full control effect)
How it was run: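 Antagonist-mode qHTS: compound titrations added to GRE-bla HeLa cells, then dexamethasone 2 nM final; 18 h, 37 C. CCF4 FRET fluorescence normalized to dexamethasone and DMSO; IC50 from Hill fit.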

[4] = qHTS assay for small molecule antagonists of peroxisome proliferator-activated receptor delta signaling (AID 588535; active = well fitted inhibition curve with a large enough effect in the signal ratio, with a control signal flat, not every such curve was filed as active; the % refers to the signal ratio;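 as to max response: cells co-treated with a PPAR-delta agonist as stimulator during compound exposure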); details: HEK293T PPARd-UAS-bla, beta-lactamase FRET ratio, 18 h; 460 nm channel
How it was run: (§1)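 Fluorescence from CCF4-loaded GeneBLAzer PPAR-delta-UAS-bla HEK293T cells (2 hrs RT loading) quantified reporter inhibition after an 18 hr, 37 C compound exposure across a titration.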

[5] = biological target: Peroxisome proliferator-activated receptor delta (Homo sapiens) (UniProt Q03181); assay: as above
Sequence of Peroxisome proliferator-activated receptor delta (Homo sapiens) (Q03181 whole entry, looked up): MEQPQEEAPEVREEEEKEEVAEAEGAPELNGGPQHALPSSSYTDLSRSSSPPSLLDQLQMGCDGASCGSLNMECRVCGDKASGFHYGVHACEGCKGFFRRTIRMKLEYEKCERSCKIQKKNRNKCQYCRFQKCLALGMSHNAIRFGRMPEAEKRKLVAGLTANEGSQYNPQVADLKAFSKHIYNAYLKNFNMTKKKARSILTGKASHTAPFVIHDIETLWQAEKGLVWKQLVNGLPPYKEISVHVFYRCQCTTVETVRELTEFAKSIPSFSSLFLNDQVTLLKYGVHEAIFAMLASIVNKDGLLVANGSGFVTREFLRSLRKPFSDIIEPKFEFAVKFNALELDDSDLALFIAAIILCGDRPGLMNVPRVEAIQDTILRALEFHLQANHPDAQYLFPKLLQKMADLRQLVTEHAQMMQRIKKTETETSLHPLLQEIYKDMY
How it was run: as §1

[6] = biological target: Peroxisome proliferator-activated receptor gamma (Homo sapiens) (UniProt P37231); assay: qHTS assay for small molecule agonists of peroxisome proliferator-activated receptor gamma signaling (AID 588536; active = well fitted curve in the direction sought with a large enough effect in the signal ratio, with a control signal flat, not every such curve was filed as active; the % refers to the signal ratio;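 also: 0% = DMSO basal wells and 100% = rosiglitazone at 2 µM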)
Sequence of Peroxisome proliferator-activated receptor gamma (Homo sapiens) (P37231 whole entry, looked up): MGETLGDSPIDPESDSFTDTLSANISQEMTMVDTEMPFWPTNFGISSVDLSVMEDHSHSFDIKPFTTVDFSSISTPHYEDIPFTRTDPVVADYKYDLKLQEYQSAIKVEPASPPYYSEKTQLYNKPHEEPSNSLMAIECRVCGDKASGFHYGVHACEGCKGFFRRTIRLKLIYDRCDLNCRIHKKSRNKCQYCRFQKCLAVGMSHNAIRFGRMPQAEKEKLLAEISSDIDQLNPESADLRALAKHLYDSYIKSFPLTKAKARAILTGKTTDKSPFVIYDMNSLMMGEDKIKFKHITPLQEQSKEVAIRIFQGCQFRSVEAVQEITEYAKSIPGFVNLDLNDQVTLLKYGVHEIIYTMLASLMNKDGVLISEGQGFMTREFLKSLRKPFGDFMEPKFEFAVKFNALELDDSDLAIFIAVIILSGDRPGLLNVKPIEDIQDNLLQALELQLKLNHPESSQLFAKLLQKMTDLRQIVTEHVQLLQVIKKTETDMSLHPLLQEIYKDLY
How it was run: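 Compound treatment: 16 h, 37 C, HEK293 GeneBLAzer cells. Detection: CCF4, 2 h RT. Values: Hill-fit EC50, efficacy as % of 2 uM rosiglitazone.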

[7] = biological target: Peroxisome proliferator-activated receptor gamma (Homo sapiens) (UniProt P37231); assay: qHTS assay for small molecule antagonists of peroxisome proliferator-activated receptor gamma signaling (AID 588537; active = well fitted inhibition curve with a large enough effect in the signal ratio, with a control signal flat, not every such curve was filed as active; the % refers to the signal ratio;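 also: reporter cells co-stimulated with 50 nM rosiglitazone agonist during compound treatment; % of control where 0% means no effect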)
How it was run: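 Fluorescence at 460 and 530 nm (405 nm excitation) reported beta-lactamase cleavage of CCF4 after 2 h room-temperature loading. HEK293 reporter cells in 1% charcoal/dextran-treated FBS had received compound and rosiglitazone for 16 h.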

[8] = biological target: Vitamin D3 receptor (Homo sapiens) (UniProt P11473); assay: qHTS assay for small molecule antagonists of vitamin D receptor signaling (AID 588541);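 also: receptor activated by calcitriol during compound treatment; series mostly up to about 77 µM; % is scaled to controls: 0 for no effect and ±100 for the full control effect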
Sequence of Vitamin D3 receptor (Homo sapiens) (P11473 whole entry, looked up): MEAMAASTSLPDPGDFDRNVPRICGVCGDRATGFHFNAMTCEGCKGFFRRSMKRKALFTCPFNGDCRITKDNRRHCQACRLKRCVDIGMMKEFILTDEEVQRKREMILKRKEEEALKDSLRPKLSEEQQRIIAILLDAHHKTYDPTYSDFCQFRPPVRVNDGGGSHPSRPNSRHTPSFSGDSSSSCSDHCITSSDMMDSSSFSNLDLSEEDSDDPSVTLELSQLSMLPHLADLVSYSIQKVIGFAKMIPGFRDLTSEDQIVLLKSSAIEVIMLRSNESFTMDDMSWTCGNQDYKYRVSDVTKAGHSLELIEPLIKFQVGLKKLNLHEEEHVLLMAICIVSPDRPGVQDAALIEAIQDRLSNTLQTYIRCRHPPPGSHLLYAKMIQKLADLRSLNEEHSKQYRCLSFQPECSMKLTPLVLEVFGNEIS
How it was run: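 VDR-UAS-bla HEK293T cells in 2% charcoal-stripped FBS were stimulated with 1-alpha,25-dihydroxyvitamin D3 (3 nM final) plus compound for 16 h at 37 C. The beta-lactamase CCF4 readout was normalized to 50 nM agonist and DMSO, and Hill fits gave IC50.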

[9] = biological target: Vitamin D3 receptor (Homo sapiens) (UniProt P11473); assay: qHTS assay for small molecule agonists of vitamin D receptor signaling (AID 588543);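 also: 0% = DMSO basal and 100% = reference agonist control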
How it was run: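 β-lactamase reporter, VDR-UAS-bla HEK293T, agonist mode. Cells plated 5 h at 37 °C, compound titration 16 h at 37 °C, CCF4 dye 2 h RT, ratio 460/530 nm. Hill fit → EC50, efficacy vs 50 nM 1α,25-(OH)2D3.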

N#Cc1ccccc1
inactive: outcome [1] | activation [2] 4.79% | outcome [3] | Potency [5] | outcome [6] | outcome [7] | outcome [8] | outcome [9]
-16.3%: max response [4]

CC(=O)Nc1cccc(N)c1
inactive: outcome [1] | activation [2] -4.95% | outcome [3] | Potency [5] | outcome [6] | outcome [7] | outcome [8] | outcome [9]
38.5%: max response [4]

Cc1cc(C)cc([N+](=O)[O-])c1
inactive: outcome [1] | activation [2] -8.13% | outcome [3] | Potency [5] | outcome [6] | outcome [8] | outcome [9]
-43.4%: max response [4]

COC(=O)CCC(=O)OC
inactive: outcome [1] | activation [2] -3.79% | outcome [3] | Potency [5] | outcome [6] | outcome [7] | outcome [9]
-38.8%: max response [4]

Cc1cc(C)c(N)cc1C
2.74%: max response [4]
inactive: outcome [1] | activation [2] 5.44% | outcome [3] | Potency [5] | outcome [6] | outcome [9]

CC(N)CN (centres undefined)
4.9%: max response [4]
inactive: outcome [1] | activation [2] -2.03% | outcome [3] | Potency [5] | outcome [6] | outcome [8] | outcome [9]

Cc1c(C(=O)O)cccc1[N+](=O)[O-]
-26.4%: max response [4]
inactive: outcome [1] | activation [2] -3.11% | outcome [3] | Potency [5] | outcome [6] | outcome [7] | outcome [8] | outcome [9]

C=C(C)C(=O)OCCCCCC
4.68%: max response [4]
inactive: outcome [1] | activation [2] 8.12% | outcome [3] | Potency [5] | outcome [6] | outcome [7] | outcome [8] | outcome [9]

Nc1cc(Cl)c(N)c(Cl)c1
7.4%: max response [4]
inactive: outcome [1] | activation [2] 0.447% | outcome [3] | Potency [5] | outcome [6] | outcome [7] | outcome [9]

CCC(C)(C)C(=O)O
inactive: outcome [1] | activation [2] -7.32% | outcome [3] | Potency [5] | outcome [6] | outcome [7] | outcome [8] | outcome [9]
-22.2%: max response [4]

O=C(O)c1ccccc1[N+](=O)[O-]
inactive: outcome [1] | activation [2] 7.49% | outcome [3] | outcome [6] | outcome [7] | outcome [8] | outcome [9]

N#CC1(O)CCCCC1
inactive: outcome [1] | activation [2] 0.0169% | outcome [3] | Potency [5] | outcome [6] | outcome [8] | outcome [9]
12%: max response [4]

C/C=C1\CC2C=CC1C2 (centres undefined)
inactive: outcome [1] | activation [2] 1.02% | outcome [3] | Potency [5] | outcome [7] | outcome [8]
-0.443%: max response [4]

CC=O
inactive: outcome [1] | activation [2] -2.95% | outcome [3] | Potency [5] | outcome [6] | outcome [8] | outcome [9]
23.9%: max response [4]

CCCCC(CC)CO (centres undefined)
inactive: outcome [1] | activation [2] -4.31% | outcome [3] | Potency [5] | outcome [6] | outcome [8] | outcome [9]
-4.39%: max response [4]

FB(F)F
9.97%: max response [4]
inactive: outcome [1] | activation [2] 3.97% | outcome [3] | Potency [5] | outcome [6] | outcome [7] | outcome [8] | outcome [9]

COC(=O)CCCC(=O)OC
14.2%: max response [4]
inactive: outcome [1] | activation [2] -5.32% | outcome [3] | Potency [5] | outcome [8] | outcome [9]

CCCCC(CC)COC(=O)CCCCC(=O)OCC(CC)CCCC (centres undefined)
-4.31% and 35.2%: max response [4]
inactive: outcome [1] | activation [2] 0.342% and 3.17% | outcome [3] | outcome [6] | outcome [8] | outcome [9]

CCc1ccccc1O
inactive: outcome [1] | activation [2] 4.35% | outcome [3] | Potency [5] | outcome [6] | outcome [7] | outcome [8] | outcome [9]
-32.1%: max response [4]

CC(=O)Nc1ccc(N)cc1
inactive: outcome [1] | activation [2] 1.17% | outcome [3] | outcome [6] | outcome [7] | outcome [8] | outcome [9]

CCC(C)O (centres undefined)
inactive: outcome [1] | outcome [3] | Potency [5] | outcome [8] | outcome [9]
-23.2%: max response [4]

Cc1cc(C)cc(N)c1
inactive: outcome [1] | activation [2] -0.353% | Potency [5] | outcome [6] | outcome [7] | outcome [9]
-0.443%: max response [4]

BrC/C=C/CBr
20.5%: max response [4]
inactive: outcome [1] | Potency [5] | outcome [6] | outcome [7]

Oc1cccc(Nc2ccccc2)c1
inactive: outcome [1] | activation [2] -7.34% | outcome [6]

CC(C)CCOC(=O)/C=C/c1ccccc1
17.3%: max response [4]
inactive: outcome [1] | activation [2] -0.0444% | Potency [5] | outcome [6] | outcome [8] | outcome [9]

CCC(O)C(C)(C)C (centres undefined)
11.2%: max response [4]
inactive: outcome [1] | Potency [5] | outcome [6] | outcome [7]

O=[N+]([O-])c1ccc(NCCO)c(OCCO)c1
inactive: outcome [1] | activation [2] 5.48% | Potency [5] | outcome [6] | outcome [8] | outcome [9]
15.8%: max response [4]

Cc1ccc(Cl)cc1N
inactive: outcome [1] | activation [2] -7.53% | Potency [5] | outcome [6] | outcome [7] | outcome [8] | outcome [9]
-18.2%: max response [4]
